# Measurements taken from the supplement of paper PMC10338343.
# ± gives the standard deviation.
# Legend:
# [1] = system: MILI (PIWIL2) piRISC loaded with piRNA #1 (26 nt); test: pre-steady-state target cleavage rate (min^-1); guide: piRNA #1 5'p-UGAGGUAGUAGGUUGUAUAGUAUCCA; higher = faster piRNA-guided slicing of the target; conditions: auxiliary factor: 500 nM mouse GTSF1
# Outline: (§1)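 Cleave-'n-Seq used a transcribed, DNA-blocked target RNA library at 0.1 nM and active affinity-purified piRISC with one synthetic guide at 1 nM, with or without 500 nM GTSF1 partner protein, in HEPES–potassium acetate buffer at 33 °C for 0–8 or 0–960 min. Uncleaved targets were sequenced and normalised to depth and to weakly complementary targets, and three trials were pooled with k3 capped at 0.0001 min^-1. The pre-steady-state cleavage rate was estimated by a burst-and-steady-state fit.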
# [2] = system: EfPiwi piRISC loaded with piRNA #1 (26 nt); test: pre-steady-state target cleavage rate (min^-1); auxiliary factor: 500 nM Ephydatia muelleri Gtsf1; guide: piRNA #1 5'p-UGAGGUAGUAGGUUGUAUAGUAUCCA; MIWI and MILI are mouse PIWI proteins and EfPiwi is from a freshwater sponge; tags in brackets are library labels; higher = faster piRNA-guided slicing of the target
# Outline: as §1
Sequence,pre-steady-state target cleavage rate [1],pre-steady-state target cleavage rate [2]
GGAGACCUUACUACUACAACCUACUACCUCA,0.107 ± 0.011,0.00852 ± 0.0036
GGAGAGGAUACUAUUCAUCCUACUACCUCA,0.273 ± 0.02,0.00619 ± 0.0034
GGAGAGGUUACUAUACAAGCUACUACCUCA,0.0739 ± 0.012,0.0046 ± 0.0021
GGAGACCAUACUAUACAACCUACUACCAGA,0.169 ± 0.027,0.00458 ± 0.0019
GGAGACCUAACGUAUACAACCUACUACCUCA,0.0292 ± 0.012,0.0505 ± 0.021
GGAGACCUAACUUUACAACCUAGUACCUCA,0.0141 ± 0.0091,0.00417 ± 0.0038
GGAGACGAUACAAAACAACCUACUACCUCA,0.149 ± 0.018,0.00359 ± 0.0033
GGAGACCUUACUAUACAACCUAGUACCUCA,0.0616 ± 0.011,0.00384 ± 0.0019
GGAGACCAAACUAUACAAGCUACUACCUCA,0.179 ± 0.025,0.00675 ± 0.0052
GGAGACGAUACUAUUCAACCUACUUCCUCA,0.0306 ± 0.0097,0.00413 ± 0.0031
GGAGACCAUCCUAUACAACCUACUACCUCA,0.16 ± 0.03,0.01 ± 0.006
GGAGAGGAUAUCUAUACAACCUACUACCUCA,0.0599 ± 0.0073,0.00594 ± 0.0046
GGAGUGGAUACUUUACAACCUACUACCUCA,0.174 ± 0.0092,0.00658 ± 0.0035
GGAGACGAUACAAUACAACCUACUACCACA,0.204 ± 0.019,0.00392 ± 0.0029
GGAGACGAAUACUAUACAACCUACUACCUCA,0.178 ± 0.015,0.0529 ± 0.018
GGAGACCAUACUAUACAACCUUCUACCACA,0.00753 ± 0.0037,0.00301 ± 0.0027
GGAGACCUUACUAUACAACCUACUACCUAA,0.154 ± 0.019,0.00756 ± 0.0045
GGAGUGGAUACUAUAGAACCUACUACCACA,0.0519 ± 0.0082,0.0024 ± 0.001
GGAGACCAUACUAUACUACGUACUACCUCA,0.0334 ± 0.0056,0.00415 ± 0.0028
GGAGACCAUACUAUACAACCAUACUACCUCA,0.0045 ± 0.0036,0.00431 ± 0.003
